# Measurements reported in ChEMBL document CHEMBL1157539, “Thousands of chemical starting points for antimalarial lead identification” (Nature, 2010).
# Test system: Plasmodium falciparum
# Assay: GSK_TCMDC: Inhibition of Plasmodium falciparum 3D7 in whole red blood cells, using parasite LDH activity as an index of growth. Test compounds present at 2uM
# Type: functional
row,SMILES,Inhibition
1,CCCCCCC1(C)N=C(N)N=C(N)C1c1ccc(Cl)c(Cl)c1.Cl (stereo not given),94%
2,CC(C)N1CCC(N(Cc2ccc(-c3ccc(C(F)(F)F)cc3)cc2)C(=O)Cn2c(SCc3cccc(F)c3F)nc(=O)c3ccccc32)CC1.O=C(O)C(O)C(O)C(=O)O,91%
3,Cc1[nH]c(C)c(-c2ccc(CCc3ccc(F)cc3F)cc2)c(=O)c1Cl,98%
4,COc1ccc(C=NN=c2c3ccccc3[nH]c3ccccc23)c2ccccc12,82%
5,COc1ccc2c(c1)c(C1CCN(CCCCNC(=O)c3ccc(-c4ccc(C(F)(F)F)cc4)cc3)CC1)cn2C(C)C,99%
6,O=C(Nc1ccc(Cl)c(Cl)c1)N1CCC(NCc2cccc([N+](=O)[O-])c2)CC1.O=C(O)C(F)(F)F,97%
7,CCCS(=O)(=O)c1nc(S(=O)(=O)c2ccc(Cl)cc2)c(N2CCCCC2)s1,87%
8,Cc1cc(N)c2cc(NC(=O)CCC(=O)Nc3ccc4nc(C)cc(N)c4c3)ccc2n1,85%
9,CNCCNCc1cccc(-c2cccc(-c3nc4cccc(C)c4[nH]3)c2)c1.O=C(O)C(F)(F)F,98%
10,Cc1cc(NCCCN2CCCC2=O)n2c(nc3ccccc32)c1C#N,93%
11,CC1CCN(CCCNc2ccc(C(=O)Nc3ccc(C(F)(F)F)cc3)cc2[N+](=O)[O-])CC1,100%
12,Cl.NC1CCN(CCc2ccc(NS(=O)(=O)c3cccc4ccccc34)cc2)CC1,94%
13,CCCCCCN(CCCCCC)CC(O)c1cc(-c2ccc(Cl)cc2)nc2c(C)cc(C)cc12 (stereo not given),98%
14,FC(F)(F)c1ccc(N2CCCN(Cc3cccc(-c4ccccc4CNCc4ccc5c(c4)OCO5)c3)CC2)nc1.O=C(O)C(F)(F)F,87%
15,CC(C)(C)c1ccc2[nH]c(-c3ccc(C(=O)NC4CCN(Cc5ccccc5)CC4)s3)nc2c1,91%
16,CCCC(C)Nc1nc(C)cc(N[C@@H](Cc2ccccc2)C(=O)NCCc2ccccc2)n1.O=C(O)C(F)(F)F (stereo not given in full),97%
17,COc1ccc(C(=O)C2CCN(CCCCNC(=O)c3ccc(NC(=O)c4cc(Cl)cc(Cl)c4)cc3)CC2)cc1,100%
18,CN(C)CCN(Cc1ccc(-c2ccc(CNCCc3ccccc3)cc2)nc1)C(=O)CCC1CCCC1.O=C(O)C(F)(F)F,96%
19,O=C(O)C(F)(F)F.O=S(=O)(/C=C/c1ccccc1)N(Cc1ccc(-c2ccc(CNCCOc3ccccc3)cc2)cc1)CC1CCCCN1 (stereo not given),99%
20,COc1ccc2ncc(C#N)c(CCN3CCC(NCc4ccc5c(c4)OCCO5)CC3)c2c1.Cl,96%

row,SMILES,Inhibition
1,Fc1ccccc1CNc1ncc(-c2ccsc2)c(-c2nccs2)n1,86%
2,COc1ccc2ncc(F)c(CCN3CCC(CNC(=O)C(=O)c4c[nH]c5ccccc45)CC3)c2n1,100%
3,CN1CCN(c2ncnc3ccc(NC(=O)Nc4ccc(Cl)c(Cl)c4)cc23)CC1,100%
4,CC(C)(C)c1nn(-c2ccccc2)c2[nH]c(=O)c(CNC3CCCCC3)cc12,83%
5,CC(=O)Nc1nc(C(=O)Nc2ccc(-c3ccc(-c4nc5cc(F)ccc5[nH]4)cc3)cc2)cs1,100%
6,COc1ccc2cc(C(C)NC3CCN(c4cccc(NC(=O)c5ccncc5)c4)CC3)ccc2c1 (stereo not given),91%
7,O=C(NC1CC1)C1CCN(Cc2cc3ccccc3n2Cc2ccc(Cl)cc2)CC1,95%
8,CCOC(=O)C(NC(=O)c1ccc([N+](=O)[O-])o1)C(C)C (stereo not given),87%
9,Cl.O=S(=O)(Nc1cc2c(cc1O)CCN(C1CCC1)CC2)c1ccc(Oc2ccc(F)cc2)cc1,99%
10,COc1cc(Nc2ccnc3ccc(C(F)(F)F)cc23)cc(OC)c1OC,100%
11,Cc1ccc(F)c(OCC2CCCN(c3ccc(C(=O)NC4CC4)cn3)C2)c1 (stereo not given),96%
12,CN(C)CCCNC(=O)c1ccccc1Sc1ccccc1C#N.Cl,89%
13,CCNc1cc(C(=O)N[C@@H](Cc2ccccc2)[C@H](O)CNC2(Cc3cccc(Cl)c3)CCC2)cc(N2CCCCS2(=O)=O)c1.Cl,95%
14,Cc1cccc(CCCNC(=O)CN(c2cccc(C(F)(F)F)c2)S(=O)(=O)c2ccc(C(F)(F)F)cc2)c1,96%
15,CCN1CCN(CCNc2c3ccccc3nc3ccccc23)CC1.Cl,93%
16,CN1CCCc2ccc(NC(=O)Nc3ccc(Cl)c(Cl)c3)cc2C1,89%
17,O=C(Nc1ccc(-c2nc3ccccc3[nH]2)cc1)c1ccc(S(=O)(=O)N2CCCCCC2)cc1,97%
18,O=C(NCc1ccccc1)c1ccc(C(=O)NCC2CNCCO2)cc1.O=C(O)C(F)(F)F (stereo not given),92%
19,COc1cc2c(cc1S(=O)(=O)c1ccc(NC(=O)c3ccc4ccccc4c3)cc1)CCN(C)CC2,99%
20,CC(C)Oc1cc2c(cc1NS(=O)(=O)c1ccc(-c3ccc(Cl)cc3)cc1F)CCN(C)CC2.Cl,88%
